Source: PubChem BioAssay (EPA / NIEHS)
Records with an inconclusive call do not appear. Calls of active or inactive are those of the source. How the source made its calls, unless noted: active means hit-call score of the fitted dose curve at least 0.9, where 1 is the maximum; inactive means score below 0.9.

Legend:
[1] = biological target: Nucleoli Translocation, AR (gene 367) (UniProt P10275); assay: UPITT_HCI_U2OS_AR_TIF2_Nucleoli_Antagonist: University of Pittsburgh U2OS Androgen Receptor-Transcriptional Intermediary Factor 2 (AR-TIF2) Antagonism High Content Imaging Assay for Nucleoli Translocation (AID 2283997; active means hit-call score of the fitted dose curve at least 0.9, where 1 is the maximum)
Procedure, shortened: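 Measured quantity was AR-RFP fluorescence localized to nucleoli in engineered U2OS cells also bearing TIF2-GFP, acquired on automated high-content imagers. Primary testing used 20 uM compound; actives were confirmed in triplicate wells.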

[2] = biological target: Ratio of Nucleoli Translocation and Cytoplasm, AR (gene 367) (UniProt P10275); assay: UPITT_HCI_U2OS_AR_TIF2_Nucleoli_Cytoplasm_Ratio_Antagonist: University of Pittsburgh U2OS Androgen Receptor-Transcriptional Intermediary Factor 2 (AR-TIF2) Antagonism High Content Imaging Assay for Ratio of Nucleoli Translocation and Cytoplasm (AID 2283999; active means hit-call score of the fitted dose curve at least 0.9, where 1 is the maximum;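 further: antagonists lower the DHT-driven ratio of nucleolar to cytoplasmic red signal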)
Procedure, shortened: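 U2OS cells co-expressing RFP-tagged human AR and GFP-tagged TIF2, antagonist mode with DHT as baseline. Nucleolar-to-cytoplasmic red fluorescence ratio imaged by high-content microscopy; final compound 20 uM (0.2% DMSO) primary, 0.195–50 uM (0.5% DMSO) concentration-response.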

[3] = CCTE_Harrill_HTTr_Viability_MCF7: CCTE's 6-hour Cell Viability Assessment for the High-Throughput Transcriptomics (HTTr) Platform, in MCF-7 cells cultured in DMEM + 10% fetal bovine serum, Harrill Lab (AID 2284010)
Procedure, shortened: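 MCF-7 cells in DMEM + 10% FBS, 384-well, exposed 6 h to an eight-point dilution series. Membrane integrity scored by high-content imaging of propidium iodide exclusion; bidirectional fit versus DMSO.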

[4] = CCTE_Harrill_HTTr_Apoptosis_MCF7: CCTE's 6-hour Apoptosis Assessment for the High-Throughput Transcriptomics (HTTr) Platform, in MCF-7 cells cultured in DMEM + 10% fetal bovine serum, Harrill Lab (AID 2284011)
Procedure, shortened: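 MCF-7 cells in DMEM + 10% FBS exposed 6 h to chemicals over an eight-point dilution series. Caspase-3/7 activation imaged by high-content CellEvent Green staining; fitted bidirectionally versus DMSO.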

[5] = CCTE_Harrill_HTTr_CellCount_MCF7: CCTE's Cell Proliferation Assessment for the High-Throughput Transcriptomics (HTTr) Platform, Harrill Lab (AID 2284012; active means hit-call score of the fitted dose curve at least 0.9, where 1 is the maximum;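 further: cells exposed to compound for six hours; intended direction is loss of nuclei count meaning fewer cells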)
Procedure, shortened: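 MCF7 cells exposed 6 hours to an eight-point dilution series; Hoechst-stained nuclei counted by high-content imaging. Bidirectional curve fitting against DMSO baseline.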

[6] = biological target: Nucleoli Translocation, AR (gene 367) (UniProt P10275); assay: UPITT_HCI_U2OS_AR_TIF2_Nucleoli_Agonist: University of Pittsburgh U2OS Androgen Receptor-Transcriptional Intermediary Factor 2 (AR-TIF2) Agonism High Content Imaging Assay for Nucleoli Translocation (AID 2283998; active means hit-call score of the fitted dose curve at least 0.9, where 1 is the maximum)
Procedure, shortened: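 U2OS cells expressing RFP-tagged human AR and GFP-tagged TIF2; red fluorescence in nucleoli quantified by high-content imaging. Primary screen at 20 uM final (0.2% DMSO); concentration-response 0.195–50 uM (0.5% DMSO), fitted upward versus DMSO.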

[7] = biological target: Ratio of Nucleoli Translocation and Cytoplasm, AR (gene 367) (UniProt P10275); assay: UPITT_HCI_U2OS_AR_TIF2_Nucleoli_Cytoplasm_Ratio_Agonist: University of Pittsburgh U2OS Androgen Receptor-Transcriptional Intermediary Factor 2 (AR-TIF2) Agonism High Content Imaging Assay for Ratio of Nucleoli Translocation and Cytoplasm (AID 2284000; active means hit-call score of the fitted dose curve at least 0.9, where 1 is the maximum;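 further: hits raise the red nucleolar to cytoplasm ratio above vehicle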)
Procedure, shortened: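 Read-out first: nucleolar-to-cytoplasm ratio of red (AR-RFP) signal, quantified by high-content imaging in U2OS cells co-expressing TIF2-GFP. Activity is scored as signal increase over DMSO. Single-point screening used 20 uM final (0.2% DMSO).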

[8] = CCTE_Shafer_MEA_acute_spike_number: CCTE's Neural Acute Assay for Total Number of Spikes, Shafer Lab (AID 2284008);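 on AC50: curve fitted for decrease in spike count so AC50 reflects inhibitors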
Procedure, shortened: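 Rat primary cortical neurons on 48-well MEA plates, DIV 13 or 15, at 37 C. 40 min baseline then 40 min with compound (0.03-40 uM); spikes detected at 8x rms noise, expressed as percent change from baseline.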

[9] = CCTE_Shafer_MEA_acute_firing_rate_mean: CCTE's Neural Acute Assay for Mean Firing Rate, Shafer Lab (AID 2284009);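 further: analyzed for loss of signal so actives lower firing rate relative to DMSO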
Procedure, shortened: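 Percent change in well-mean firing rate was derived from extracellular spikes detected at 8x rms noise (300-5000 Hz band-pass) before and after a 40-min compound exposure. Cultures were primary rat cortical neurons, tested at 0.03-40 uM.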

[10] = CCTE_Shafer_MEA_acute_burst_number: CCTE's Neural Acute Assay for Single-Electrode Bursts, Shafer Lab (AID 2284013)
Procedure, shortened: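 Spontaneous network activity of primary rat cortical neurons was recorded extracellularly on microelectrode arrays at 37 C, with 40-min periods before and during exposure to 0.03-40 uM compound on DIV 13 or 15.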

[11] = CCTE_Shafer_MEA_acute_burst_duration_mean: CCTE's Neural Acute Assay for Mean Burst Duration, Shafer Lab (AID 2284014);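 further: hits are decreases in mean burst duration relative to DMSO controls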
Procedure, shortened: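 Read-out is the per-well percent change in mean burst duration (first to last spike within a single-electrode burst) between 40-min recordings before and after compound. Cultures were primary rat cortical neurons on MEAs, dosed at 0.03-40 uM on DIV 13 or 15.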

[12] = CCTE_Shafer_MEA_acute_per_burst_spike_number_mean: CCTE's Neural Acute Assay for Average Number of Spikes Per Burst, Shafer Lab (AID 2284015);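 further: hits are decreases in mean spikes per burst versus baseline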
Procedure, shortened: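 Percent change in mean spikes per single-electrode burst is compared between a 40 min baseline and a 40 min recording with compound (0.03-40 uM). Cultures were rat cortical neurons on MEA plates at DIV 13 or 15, recorded at 37 C, with DMSO as the negative control.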

[13] = CCTE_Shafer_MEA_acute_interburst_interval_mean: CCTE's Neural Acute Assay for Mean Interburst Interval, Shafer Lab (AID 2284016);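 further: percent change of mean interburst interval versus each well's own pre-dose baseline; curves fitted for decrease in interburst interval relative to DMSO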
Procedure, shortened: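 Percent change in mean single-electrode interburst interval was calculated per well from 40 min recordings before and after compound (0.03-40 uM). Recordings were made at 37 C on rat cortical cultures at DIV 13 or 15, with spikes detected at 8x rms threshold.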

[14] = CCTE_Shafer_MEA_acute_burst_percentage_mean: CCTE's Neural Acute Assay for Percentage of Spikes in a Burst, Shafer Lab (AID 2284017)
Procedure, shortened: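 Well-level mean burst percentage from a 40-min recording after compound (0.03-40 uM) expressed as percent change from a 40-min baseline at 37C. Cultures: primary rat cortical neurons on MEA, dosed on DIV 13 or 15; fitted downward relative to DMSO.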

[15] = CCTE_Shafer_MEA_acute_burst_percentage_std: CCTE's Neural Acute Assay for Standard Deviation of Burst Percentage, Shafer Lab (AID 2284018);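 further: fitted in the negative direction so actives lower burst percentage SD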
Procedure, shortened: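 Value is percent change from baseline in the across-electrode SD of spikes-in-bursts percentage, wells with >/= 10 active electrodes. Acute 40-min exposure to 0.03-40 uM on DIV 13 or 15 rat cortical cultures, recorded at 37 C after 40-min baseline.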

[16] = CCTE_Simmons_MITO_inhib_resp_rate: CCTE's HepG2 Seahorse XF Respirometric Screening Assay at Inhibited Respiratory State [full ETC block], Simmons Lab (AID 2284006); settings: actives raise or lower the signal
Procedure, shortened: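 HepG2 oxygen consumption was measured by Seahorse XF after compound, FCCP, then rotenone/antimycin A injections. Seven concentrations from 125 nM to 100 uM (final) were tested, with 6-min kinetic reads over 72 minutes. Inhibited-state OCR was fitted bidirectionally against DMSO.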

[17] = CCTE_Simmons_MITO_basal_resp_rate: CCTE's HepG2 Seahorse XF Respirometric Screening Assay at Basal Respiratory State, Simmons Lab (AID 2284001); settings: actives raise or lower the signal
Procedure, shortened: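 HepG2 respirometry; 7-pt titration 125 nM–100 uM final; kinetic OCR at 6 min intervals for 72 min; n=3 biological, technical singles; DMSO baseline, gain or loss fit; fenpyroximate (decrease) and 2,4-DNP (increase) controls.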

[18] = CCTE_Simmons_MITO_viability: CellTiter-Glo Viability Assessment for CCTE's HepG2 Seahorse XF Respirometric Screening Assay [post-hoc], Simmons Lab (AID 2284007; active means hit-call score of the fitted dose curve at least 0.9, where 1 is the maximum;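 on AC50: cells exposed to chemical for 90 min before the ATP read; actives lower ATP signal relative to DMSO baseline meaning reduced viability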)
Procedure, shortened: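 HepG2 cells exposed 90 min to 7 concentrations from 125 nM to 100 uM final, then ATP measured by luciferase luminescence. Three biological replicates per concentration; DMSO vehicle; dichlone control at 10 nM–100 uM.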

DIO1 (gene 1733) = assay: CCTE_GLTED_hDIO1: CCTE's human Deiodinase 1 (DIO1) Inhibition Assay, Great Lakes Toxicology and Ecology Division (GLTED) Lab (AID 2283987; active means hit-call score of the fitted dose curve at least 0.9, where 1 is the maximum;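 further: isolated human DIO1 enzyme in a cell-free setup rather than cells; enzyme activity read as free iodide liberated from substrate via Sandell-Kolthoff colorimetry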)
Procedure, shortened: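 Cell-free human DIO1 enzyme incubated 3 h with test chemical; iodide freed from substrate then measured by Sandell-Kolthoff absorbance. Run in triplicate; loss of signal relative to DMSO taken as inhibition.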

Measured: AC50

Sequence of Ratio of Nucleoli Translocation and Cytoplasm, AR (gene 367) (P10275 whole entry, looked up): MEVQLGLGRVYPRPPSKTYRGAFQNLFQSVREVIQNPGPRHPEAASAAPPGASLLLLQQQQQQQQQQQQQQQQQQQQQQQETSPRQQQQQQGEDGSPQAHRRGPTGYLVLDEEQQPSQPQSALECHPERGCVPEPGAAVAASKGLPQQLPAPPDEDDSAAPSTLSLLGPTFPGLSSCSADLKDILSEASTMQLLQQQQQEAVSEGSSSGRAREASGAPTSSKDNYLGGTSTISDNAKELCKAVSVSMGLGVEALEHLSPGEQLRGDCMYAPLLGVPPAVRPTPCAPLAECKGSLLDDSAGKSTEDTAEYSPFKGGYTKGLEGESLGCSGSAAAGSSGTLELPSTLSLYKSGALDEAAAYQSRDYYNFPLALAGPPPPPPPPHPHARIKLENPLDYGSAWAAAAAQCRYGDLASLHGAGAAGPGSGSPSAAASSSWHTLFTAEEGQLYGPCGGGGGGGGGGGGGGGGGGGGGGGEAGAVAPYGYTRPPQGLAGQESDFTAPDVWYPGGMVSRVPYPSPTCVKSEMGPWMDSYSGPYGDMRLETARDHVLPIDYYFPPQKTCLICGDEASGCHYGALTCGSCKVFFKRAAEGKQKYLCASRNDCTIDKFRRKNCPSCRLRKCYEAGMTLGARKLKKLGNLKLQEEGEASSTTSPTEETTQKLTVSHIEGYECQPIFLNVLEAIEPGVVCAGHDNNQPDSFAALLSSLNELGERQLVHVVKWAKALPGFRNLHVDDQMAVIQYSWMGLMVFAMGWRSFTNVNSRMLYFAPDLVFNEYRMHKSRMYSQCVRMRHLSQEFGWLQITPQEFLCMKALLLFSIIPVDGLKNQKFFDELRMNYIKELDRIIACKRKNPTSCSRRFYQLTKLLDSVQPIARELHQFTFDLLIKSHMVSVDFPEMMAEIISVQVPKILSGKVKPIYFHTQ
Sequence of Nucleoli Translocation, AR (gene 367) (P10275 whole entry, looked up): as above

COc1ccc(C)cc1N
inactive: [1] | [2] | [3] | [4] | [5]

CC(=O)Oc1ccccc1C(=O)O
not listed: [1] | [2] | [5] | [16] | [17] | [18] | DIO1 (gene 1733)
inactive: all other assays above

COc1ccc(S(=O)(=O)N2C(=O)[C@@](c3ccccc3OC)(N3C[C@H](O)C[C@H]3C(=O)N(C)C)c3cc(Cl)ccc32)c(OC)c1
active: [8] 31.8 µM | [9] 31.8 µM
not listed: [5] | [17] | [18] | DIO1 (gene 1733)
inactive: all other assays above

COc1cc(/C=C/C(=O)CC(=O)/C=C/c2ccc(O)c(OC)c2)ccc1O
active: [2] 5.79 µM
inactive: [6] | [7] | [3] | [4] | [5]

CC(C)(C)c1cc(O)c(C(C)(C)C)cc1O
active: [17] 18.3 µM | [8] 25.9 µM | [9] 25.9 µM | [11] 29.4 µM | [13] 31.4 µM
not listed: [2] | [5] | DIO1 (gene 1733)
inactive: all other assays above

CCOc1ccc2c(c1)C(C)=CC(C)(C)N2
inactive: [6] | [2] | [7] | [3] | [4]
active: [1] 50 µM

COc1ccc2c(c1)c(CC(=O)O)c(C)n2C(=O)c1ccc(Cl)cc1
active: [17] 13.4 µM
not listed: [1] | DIO1 (gene 1733)
inactive: all other assays above

Cc1cc(=O)[nH]c(=S)[nH]1
active: DIO1 (gene 1733) 16.4 µM
inactive: [3] | [4] | [5]

Cc1cc(NC(=O)C(=O)O)cc(C)c1Oc1ccc(O)c2c1CCC2
inactive: [2] | [7] | [3] | [4]

c1cc(-c2ccncc2)ccn1
not listed: [1] | [2] | [6] | [7] | [16] | [17] | [18] | DIO1 (gene 1733)
inactive: all other assays above

Cc1c(C(=O)O)c(O)cc2c1C(=O)c1c(O)c([C@@H]3O[C@H](CO)[C@@H](O)[C@H](O)[C@H]3O)c(O)c(O)c1C2=O
inactive: [17] | [3] | [4] | [5]
active: [16] 3.25 µM | [18] 40.1 µM

CN1CCCC1=O
not listed: [1] | [2] | [6] | [7] | [16] | [17] | [18] | DIO1 (gene 1733)
inactive: all other assays above

C[Si]1(C)O[Si](C)(C)O[Si](C)(C)O[Si](C)(C)O1
not listed: [1] | [2] | [6] | [7] | [16] | [17] | [18] | DIO1 (gene 1733)
inactive: all other assays above

CC(=O)OC/C=C(\C)CCC=C(C)C
inactive: [3] | [4]

Nc1nc(N)c2nc(CNc3ccc(C(=O)N[C@@H](CCC(=O)O)C(=O)O)cc3)cnc2n1
inactive: [8] | [9] | [10] | [11] | [12] | [13] | [14] | [15]
